Data from PubChem BioAssay (NCI).
Compounds without any hit were thinned out: in the full panel of roughly 83,000, 20% have a hit.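 Results are percent growth after 48 hours of single-concentration exposure. 100 means growth as in untreated cells, lower positive values show inhibition; negative values down to -100 show cell death.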 Values without a mark were called inactive. Activity calls are given as the source filed them. The calls were made as follows: active = growth percent below 10; inactive = the rest.

Legend:
Assay in all cases: NCI-60 one-dose screen, 48 h (100 = growth as untreated, 0 = no growth, -100 = all killed)
Conditions in all cases: 10 µM unless noted
SK-MEL-2 melanoma = test system: SK-MEL-2 melanoma
EKVX NSCLC = test system: EKVX NSCLC
SN12C renal = test system: SN12C renal
UO-31 renal = test system: UO-31 renal
TK-10 renal = test system: TK-10 renal
ACHN renal = test system: ACHN renal
CAKI-1 renal = test system: CAKI-1 renal
A498 renal = test system: A498 renal
CCRF-CEM leukemia = test system: CCRF-CEM leukemia
MOLT-4 leukemia = test system: MOLT-4 leukemia
SR leukemia = test system: SR leukemia
OVCAR-8 ovarian = test system: OVCAR-8 ovarian
OVCAR-5 ovarian = test system: OVCAR-5 ovarian
OVCAR-4 ovarian = test system: OVCAR-4 ovarian
SK-OV-3 ovarian = test system: SK-OV-3 ovarian
OVCAR-3 ovarian = test system: OVCAR-3 ovarian
HS 578T breast = test system: HS 578T breast
NCI/ADR-RES ovarian = test system: NCI/ADR-RES ovarian
RPMI-8226 leukemia = test system: RPMI-8226 leukemia
IGROV1 ovarian = test system: IGROV1 ovarian

SMILES | growth (SK-MEL-2 melanoma) | growth (EKVX NSCLC) | growth (SN12C renal) | growth (UO-31 renal) | growth (TK-10 renal) | growth (ACHN renal) | growth (CAKI-1 renal) | growth (A498 renal) | growth (CCRF-CEM leukemia) | growth (MOLT-4 leukemia) | growth (SR leukemia) | growth (OVCAR-8 ovarian) | growth (OVCAR-5 ovarian) | growth (OVCAR-4 ovarian) | growth (SK-OV-3 ovarian) | growth (OVCAR-3 ovarian) | growth (HS 578T breast) | growth (NCI/ADR-RES ovarian) | growth (RPMI-8226 leukemia) | growth (IGROV1 ovarian)
CC1=C(SCCC(=O)OC(C[Se]C2=C(C)C(=O)c3ccccc3C2=O)C(=O)NC(C)(C)C)C(=O)c2ccccc2C1=O (configuration not stated) | 2.5% (active) | -71.2% (active) | -64.4% (active) | -41.2% (active) | -94.3% (active) | -78.3% (active) | -56.4% (active) | -40.6% (active) | -23% (active) | 13.1% | 18.7% | -79.4% (active) | -68.9% (active) | -91.5% (active) | -100% (active) | -97.6% (active) | -21.3% (active) | -68.6% (active) | – | –
Oc1c(I)cc(I)cc1CNCCCN(Cc1ccccn1)Cc1ccccn1 | -30.9% (active) | -85.6% (active) | -50.1% (active) | -100% (active) | -78.5% (active) | -100% (active) | -96.1% (active) | -98.4% (active) | 3.65% (active) | -10.5% (active) | 4.38% (active) | -11.2% (active) | -44.9% (active) | -94.3% (active) | -73% (active) | -69.9% (active) | -21.7% (active) | -17.1% (active) | – | –
c1ccc(OCc2nnc(-c3ccc(Oc4ccccc4)cc3)o2)cc1 | 91.4% | 96.6% | 99% | 81.7% | 103% | 92.9% | 97.1% | 111% | 96.7% | 87.6% | 85.8% | 99.1% | 104% | 98.7% | 96.9% | 98.3% | 99% | 96.9% | – | –
NCCCNc1nc2ccccc2c2c(=O)c3cc(F)cc(Cl)c3sc12 | 105% | 91.9% | 82.7% | 58.4% | 106% | 61.9% | 63.1% | 66.3% | 6.83% (active) | 77.7% | -17.3% (active) | 5.77% (active) | 96.6% | -65.3% (active) | 102% | 102% | 88.3% | 85.5% | – | –
COC1=C(C)C(=O)c2c(c(CCCl)c3n2CCC3OC(C)=O)C1=O (configuration not stated) | -45.6% (active) | 0.0316% (active) | 3.34% (active) | -60.9% (active) | -37.9% (active) | -3.88% (active) | 0.742% (active) | -87.8% (active) | 50.2% | 34.4% | 1.94% (active) | 10.2% | 4.93% (active) | 72% | -21.6% (active) | -23.3% (active) | -22.9% (active) | 8.95% (active) | – | –
COc1ccc2c(c1)C(C)Cc1c(ncnc1-n1c(C)nc3ccccc31)N2C (configuration not stated) | 33.9% | 43.4% | 35.8% | 37.3% | 57% | 51.4% | 25.2% | -9.67% (active) | 18.3% | 20.6% | 4.92% (active) | 38.8% | 78.3% | 58.6% | 31.5% | 5.47% (active) | 2.46% (active) | 5.75% (active) | – | –
CN1C(=O)CNC(=O)[C@H](NC(=O)c2nc3ccccc3cc2O)CSSC[C@H]1C(=O)NCCCc1nc2ccccc2cc1O | -12.5% (active) | 85.4% | 73.4% | 62.6% | 75% | 82.3% | 107% | 118% | 14.3% | -4.7% (active) | -46.3% (active) | 86.2% | 121% | 96% | 113% | 9.86% (active) | 90.7% | 102% | – | –
CCOC(=O)c1[nH]c(C)c(C(=O)OCc2ccccc2C#N)c1C | 82.3% | 114% | 95% | 88.3% | 90.9% | 87.4% | 82.1% | 79.3% | 92.4% | 78.8% | 45.7% | 70.5% | 105% | 85.8% | 88.3% | 62.5% | 49.1% | 14.9% | – | –
COc1cc(CCC[P+](c2ccccc2)(c2ccccc2)c2ccccc2)c(OC)c(OC)c1OC | 80.5% | 72.7% | 77.5% | 43.7% | 91% | 83.4% | 39.7% | -6.09% (active) | 65% | 57.6% | – | 85.6% | 79.6% | 49.8% | 83.5% | 72% | 51.8% | 77.7% | 68.4% | 70.5%
O=C1NC(=O)C(c2ccccc2)(c2ccccc2)N1Cc1cn(-c2c3ccccc3nc3ccccc23)nn1 | 97.9% | 80.4% | 83.6% | 62.4% | 74.9% | 81.5% | 73.5% | 77.7% | 64.6% | 53.5% | 31.4% | – | 103% | 81.1% | 83.5% | 87% | 83% | – | – | 83.3%
c1ccc(Cc2nn3cc(-c4ccccc4)nc3s2)cc1 | 97% | 95.9% | 103% | 95.4% | 89.5% | 106% | 98.7% | 96.5% | 102% | 93.9% | 82.1% | – | 109% | 106% | 112% | 105% | 115% | 102% | – | 106%
N#Cc1c(-c2ccccc2)nc(SCC(=O)Nc2nc(-c3ccc(Cl)cc3)cs2)[nH]c1=O | 92.3% | 106% | 104% | 83.2% | 110% | 103% | 89% | 87.7% | 92.2% | 89.8% | – | 99.1% | 90.7% | 110% | 85.2% | 108% | 88.6% | 103% | 92.5% | 96.5%
CN1CCN(c2ccc(-c3cc4c(Nc5ccc(F)c(Cl)c5)ncnn4c3)cc2)CC1 | 103% | 83.5% | 70.1% | 82.7% | 73.6% | 44% | 66.8% | 61.9% | 28.9% | 34.2% | – | 70.4% | 95.2% | 71.2% | 92.7% | 77% | 75.2% | – | 13.1% | 49.5%
CN1C(=O)CNC(=O)[C@H](NC(=O)c2nc3ccccc3cc2O)CSSC[C@H]1C(=O)NCCc1nc2ccccc2cc1O | -17.1% (active) | 73.9% | 69.2% | 56.5% | 67.9% | 78.6% | 105% | 131% | 23.5% | 0.111% (active) | -41.8% (active) | 92.2% | 129% | 90.7% | 117% | 19.5% | 92.3% | 105% | – | –
CC1Cc2c(ncn3c(-c4ccc(F)cc4)nnc23)N(C)c2ccccc21 (configuration not stated) | 99.6% | 32.8% | 19.8% | 27.6% | 21.8% | 44% | 55.5% | 28.3% | 49.3% | 82.1% | 25% | 57.1% | 78% | -66.2% (active) | 76.3% | 6.26% (active) | – | 41% | – | –
Fc1cc(-c2nnc3sc(-c4ccc(Cl)cc4Cl)nn23)c(Cl)cc1Cl | 94.7% | 73.3% | 82.8% | 73% | 109% | 73.7% | 86.5% | 109% | -78.6% (active) | 134% | – | 82.6% | 96.6% | 26.2% | 77.1% | 99.4% | -14.7% (active) | – | 84% | 86.1%
CCN(CC)S(=O)(=O)c1ccc(NC(=O)CSc2nnc(C)n2-c2ccccc2)cc1 | 92.5% | 107% | 98.1% | 80.8% | 126% | 98.7% | 106% | 107% | 97.9% | 96.2% | – | 102% | 95.4% | 102% | 105% | 116% | 95.5% | 99.2% | 103% | -1.42% (active)
